These results are taken from PubChem BioAssay.

SMILES strings stand for the structures. Activity calls are given as the source filed them. Unless noted, the rule behind the calls is not given here.

Experiment [1] in a line: HepG2 liver cancer cell viability effects, profiling panel, resazurin fluorescence, 24 h, PK04 Diversity Set (AID 1172). Particulars: higher = more signal. A general note: Alamar Blue is a resazurin reagent that responds to reducing activity.
Experiment [2] can be described thus: basal S. cerevisiae growth modulation, no modifier, primary screen, OD600, strain BY4716, 24 h, basal condition (AID 1173). To be noted: OD600, 24 h, higher = more signal, called active from +8 up or from −8 down.
Experiment [3] is described as follows: MM1S myeloma cell viability, profiling panel, resazurin fluorescence, basal, 24 h, PK04 Diversity Set (AID 1174).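 Note: MM1S multiple myeloma cell line.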 To be noted: higher = more signal, called active from +8 up or from −8 down.
Experiment [4] addresses Dihydroorotate dehydrogenase (quinone), mitochondrial (Plasmodium falciparum (isolate 3D7)) (UniProt Q08210). As to the kind of experiment: PfDHODH enzyme inhibitors, primary screen, biochemical, C-terminal His tag, absorbance 600 nm (AID 1175).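 Note: recombinant parasite enzyme with a five histidine tag at its C terminus.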 To be noted: DCIP absorbance 600 nm, higher = more signal, called active from +8 up or from −8 down.
Experiment [5] can be described thus: P. aeruginosa biofilm formation inhibitors, primary screen, strain PAO1, LB-PBS medium, absorbance 600 nm (AID 1176). Particulars: P. aeruginosa PAO1 growth/biofilm, A600, 12 h; higher = more signal.
Experiment [6] in a line: S. cerevisiae RM11-1a growth modifiers, primary screen, strain RM11-1a, OD600, basal, 24 h (AID 1177).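 Note: cultures grown under basal conditions with no added stressor.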 To be noted: OD600, 24 h, higher = more signal, called active from +8 up or from −8 down.
Experiment [7] is described as follows: E. coli acrAB mutant growth effects, primary screen, E. coli filamentation inducers, strain DRC39, OD650, 24 h (AID 1178).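 Note: growth measured as culture turbidity by optical density at 650 nm.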 Particulars: higher = more signal, called active from +8 up or from −8 down.
The nature of experiment [8]: E. coli acrAB mutant growth effects, primary screen, E. coli filamentation inducers, strain DRC39, OD650, 48 h (AID 1179).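 Note: screen aims at cell division blockers that make cells filament.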 Particulars: E. coli DRC39 delta-acrAB growth, higher = more signal, called active from +8 up or from −8 down.
Experiment [9] is described as follows: RPMI8226 myeloma cell viability, profiling panel, resazurin fluorescence, basal, 24 h, PK04 Diversity Set (AID 1180).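 Note: RPMI8826 multiple myeloma cell line at 5000 cells per well.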 Particulars: higher = more signal.
Experiment [10] deals with E3 ubiquitin-protein ligase XIAP (Homo sapiens) (UniProt P98170). As to the kind of experiment: XIAP binders, primary screen, biophysical, small-molecule microarray, fluorescence 635 nm (AID 1181).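 Note: score merges 667 nm emission and signal to noise over triplicate slides.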 To be noted: small-molecule microarray binding, higher = more signal.
Experiment [11] relates to XIP peptide (Xip251-270) binding. The experiment in a line: small-molecule binders of XIP peptide, primary screen, biochemical, small-molecule microarray, fluorescence 635/667 nm, 0.1 µg/mL protein (AID 1182). To be noted: fluorescent protein binding, 635 nm, higher = more signal, called active from +8 up or from −8 down.
The next experiment relates to XIP peptide (Xip251-270). As to the kind of experiment: small-molecule binders of XIP peptide, primary screen, biochemical, small-molecule microarray, fluorescence 635/667 nm, 0.5 µg/mL protein (AID 1183). To be noted: small-molecule microarray binding, fluorescence 635 nm; higher = more signal.
Experiment [12] in a line: Plasmodium falciparum growth inhibition, primary screen, strain 3D7, DAPI fluorescence, 100 nL (AID 1184).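 Note: parasites grown inside human red blood cells in medium with human serum.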 To be noted: P. falciparum 3D7 growth, 3 d, higher = more signal.
Experiment [13] has as its target Homeobox protein Hox-A13 (Mus musculus) (UniProt Q62424). The experiment in a line: inhibitors of HoxA13-DNA binding, primary screen, biochemical, fluorescence polarization, labeled oligonucleotide (AID 1185). To be noted: 15 min, higher = more signal, called active from +8 up or from −8 down. (Polarisation of emitted light reports the rotation of a fluorescent probe.)

Experiment [14] can be described thus: inhibitors of hydroxyurea-induced Chk1 phosphorylation, primary screen, imaging, HeLa, phospho-Chk1 antibody, percent positive cells (AID 1186). To be noted: hydroxyurea-induced phospho-Chk1 immunofluorescence imaging, higher = more signal.
Experiment [15] can be described thus: inhibitors of hydroxyurea-induced Chk1 phosphorylation, primary screen, imaging, HeLa, phospho-Chk1 nuclear intensity (AID 1187). Particulars: hydroxyurea-induced phospho-Chk1 immunofluorescence imaging, higher = more signal.

Chain of Homeobox protein Hox-A13 (Mus musculus) (Q62424 whole entry, looked up): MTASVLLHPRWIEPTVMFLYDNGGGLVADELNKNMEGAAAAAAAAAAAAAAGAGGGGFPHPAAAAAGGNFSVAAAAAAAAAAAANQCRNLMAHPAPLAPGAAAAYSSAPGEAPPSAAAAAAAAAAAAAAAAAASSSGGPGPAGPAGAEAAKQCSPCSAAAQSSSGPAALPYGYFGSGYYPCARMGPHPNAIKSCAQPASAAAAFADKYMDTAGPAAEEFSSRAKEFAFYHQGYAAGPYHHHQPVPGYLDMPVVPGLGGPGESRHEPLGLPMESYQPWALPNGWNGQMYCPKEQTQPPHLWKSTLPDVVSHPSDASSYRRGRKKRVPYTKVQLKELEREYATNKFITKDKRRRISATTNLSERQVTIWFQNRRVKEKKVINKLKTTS
Chain of Dihydroorotate dehydrogenase (quinone), mitochondrial (Plasmodium falciparum (isolate 3D7)) (Q08210 whole entry, looked up): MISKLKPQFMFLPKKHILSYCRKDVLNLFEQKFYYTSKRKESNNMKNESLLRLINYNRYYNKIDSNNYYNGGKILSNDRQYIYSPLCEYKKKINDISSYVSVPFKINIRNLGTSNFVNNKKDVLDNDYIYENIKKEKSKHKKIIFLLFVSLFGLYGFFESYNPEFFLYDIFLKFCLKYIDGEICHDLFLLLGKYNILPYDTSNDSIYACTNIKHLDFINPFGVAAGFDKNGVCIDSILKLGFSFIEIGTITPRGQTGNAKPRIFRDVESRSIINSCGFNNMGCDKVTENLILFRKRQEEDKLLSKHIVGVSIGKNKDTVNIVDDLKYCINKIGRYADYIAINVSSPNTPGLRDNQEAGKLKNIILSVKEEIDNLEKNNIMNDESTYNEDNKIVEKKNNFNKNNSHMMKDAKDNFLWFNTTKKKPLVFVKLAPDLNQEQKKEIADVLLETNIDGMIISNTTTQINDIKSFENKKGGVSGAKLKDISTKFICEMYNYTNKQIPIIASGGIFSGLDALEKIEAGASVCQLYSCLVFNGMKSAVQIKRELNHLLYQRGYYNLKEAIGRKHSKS
Chain of E3 ubiquitin-protein ligase XIAP (Homo sapiens) (P98170 whole entry, looked up): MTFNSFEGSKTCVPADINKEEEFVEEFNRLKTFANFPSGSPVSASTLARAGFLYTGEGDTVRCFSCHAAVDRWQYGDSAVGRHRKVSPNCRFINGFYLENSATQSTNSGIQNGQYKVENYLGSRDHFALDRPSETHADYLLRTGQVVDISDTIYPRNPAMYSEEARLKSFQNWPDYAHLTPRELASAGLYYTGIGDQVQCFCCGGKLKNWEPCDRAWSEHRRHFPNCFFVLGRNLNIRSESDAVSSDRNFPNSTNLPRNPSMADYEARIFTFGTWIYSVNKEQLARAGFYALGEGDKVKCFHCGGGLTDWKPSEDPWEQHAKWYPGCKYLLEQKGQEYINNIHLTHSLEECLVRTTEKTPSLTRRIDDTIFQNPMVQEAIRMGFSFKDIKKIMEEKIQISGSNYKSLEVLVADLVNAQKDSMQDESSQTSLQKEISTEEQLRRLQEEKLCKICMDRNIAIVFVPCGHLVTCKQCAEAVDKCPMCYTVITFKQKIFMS

As to `COCCOC(=O)N1C(=O)[C@@]2(c3cc(C#CC4(O)CCCCCC4)ccc31)[C@H](c1ccc(O)cc1)N1[C@H](c3ccccc3)[C@H](c3ccccc3)OC(=O)[C@H]1[C@@H]2C(=O)N1CCCCCCC1`, the z-score was 0.0323 in [1]; -0.525 (inactive) in [2]; 0.341 (inactive) in experiment [3]; 1.19 (inactive) in experiment [5]; 0.478 (inactive) in [6]; -0.298 (inactive) in experiment [7]. Besides, the z-score in [8] is 0.625 (inactive); in experiment [9] it was -0.196; in experiment [12] it was -1.74; in experiment [13], 0.0885 (inactive); in [14], -0.0596 (inactive); in experiment [15] it was 0.244 (inactive). Moreover, the composite z-score in experiment [4] is -1.45 (inactive); in [10], -0.0351; in experiment [11] it was 0.265 (inactive); in the experiment with XIP peptide (Xip251-270), 0.747.

For `C=C1C(=O)C=C2CN(C(=O)c3ccccc3)[C@@](Cc3ccc(OC)cc3)(C(=O)OC)[C@@H]12`, the z-score in experiment [1] was -0.187; in experiment [2], 1.33 (inactive); in experiment [3], -1.82 (inactive); in experiment [5], 0.964 (inactive); in [6] it was 0.468 (inactive); in [7], -0.624 (inactive). For the same compound, the z-score in [8] was -0.841 (inactive); in [9], -4.1; in [12] it was -1.17; in experiment [13] it was -3.61 (inactive); in experiment [14] it was 0.395 (inactive); in experiment [15], 0.354 (inactive). Also, the composite z-score in experiment [4] was 0.046 (inactive); in experiment [10], 0.107; in experiment [11], 0.187 (inactive); in the experiment with XIP peptide (Xip251-270) it was 0.691.

Consider `CC(C)c1nc2cc(Br)ccc2c(=O)o1`, for which the z-score in [1] is 0.693; in experiment [2] it was 1.25 (inactive); in [3], -0.47 (inactive); in experiment [5] it was 0.13 (inactive); in [6], 0.0542 (inactive); in experiment [7], 0.692 (inactive). For the same compound, the z-score in experiment [8] is 1.24 (inactive); in experiment [9] it was 0.0076; in [12], -0.795; in experiment [13], -0.27 (inactive); in experiment [14] it was -0.0165 (inactive); in [15] it was 0.0785 (inactive). Besides, the composite z-score in [4] was 0.374 (inactive); in experiment [10], 0.0705; in experiment [11], 0.697 (inactive); with XIP peptide (Xip251-270), 0.355.

`CCOC(=O)C1=C[C@@H](C(C)(C)C)N(S(=O)(=O)c2ccc(C)cc2)[C@H]1c1ccc(C#N)cc1`: the z-score in [1] was -0.718; in experiment [2], 2.25 (inactive); in [3] it was -0.153 (inactive); in experiment [5] it was 0.16 (inactive); in experiment [6], 1.56 (inactive); in experiment [7] it was -0.264 (inactive). Also, the z-score was -0.361 (inactive) in experiment [8]; -1.22 in [9]; -1.82 in [12]; -0.543 (inactive) in experiment [13]; 0.892 (inactive) in [14]; 1.21 (inactive) in experiment [15]. Further, the composite z-score was -0.158 (inactive) in [4], -0.0559 in experiment [10], -0.331 (inactive) in [11] and 0.662 in the experiment on XIP peptide (Xip251-270).

With `CN(C)CCCCNC(=O)[C@H]1C[C@H]2C(=O)NCC(=O)N2[C@H]1c1ccc(O)cc1`, the z-score in experiment [1] is 1.1; in [2], -0.0401 (inactive); in [3], 0.917 (inactive); in experiment [5], -0.599 (inactive); in experiment [6], 1.56 (inactive); in experiment [7], 0.0662 (inactive). In addition, the z-score in [8] is -0.363 (inactive); in experiment [9], 0.511; in experiment [12], 0.185; in experiment [13] it was -4.67 (inactive); in [14], -0.15 (inactive); in [15], -0.186 (inactive). Also, the composite z-score in experiment [4] was 0.373 (inactive); in experiment [10], 0.147; in [11] it was 0.372 (inactive); in the experiment with XIP peptide (Xip251-270), 0.815.

For `CCOC(=O)C[C@H]1[C@H](OC(=O)c2ccccc2-c2ccccc2)[C@@H](NC(=O)c2ccc3ccccc3c2)c2cc(OCCCO)ccc2N1C(=O)Cc1ccc(OC)cc1`, the z-score was -0.397 in experiment [1]; 0.118 (inactive) in [2]; -0.142 (inactive) in [3]; -0.283 (inactive) in experiment [5]; -0.899 (inactive) in [6]; -0.516 (inactive) in [7]. For the same compound, the z-score was -0.404 (inactive) in [8]; -0.0439 in experiment [9]; 0.0063 in experiment [12]; -2.79 (inactive) in experiment [13]; -0.242 (inactive) in [14]; -0.189 (inactive) in experiment [15]. In addition, the composite z-score in experiment [4] is -0.0597 (inactive); in [10], 0.0711; in [11], 0.882 (inactive); in the experiment on XIP peptide (Xip251-270), -0.47.

As to `CC(C)N1C(=O)c2ccccc2[C@](C)(C(=O)NCC(F)(F)F)[C@@H]1c1ccc(CO)cc1`, the z-score in experiment [1] was -0.116; in experiment [2], -1.3 (inactive); in experiment [3] it was 0.117 (inactive); in experiment [5], -0.618 (inactive); in [6], -0.613 (inactive); in experiment [7] it was 0.558 (inactive). In addition, the z-score in experiment [8] was -0.0513 (inactive); in experiment [9], 1.45; in experiment [12] it was -0.805; in experiment [13], -1.98 (inactive); in experiment [14], 0.256 (inactive); in experiment [15] it was 0.462 (inactive). In addition, the composite z-score was -0.172 (inactive) in experiment [4], -0.0195 in experiment [10], 0.112 (inactive) in experiment [11] and 0.464 in the experiment with XIP peptide (Xip251-270).

As to `C=C(COC)C(=O)CC[C@H](OC(=O)c1cccnc1)c1ccc(OCCO)cc1`, the z-score is -0.974 in experiment [1]; -3.4 (inactive) in [2]; -0.443 (inactive) in [3]; -0.0342 (inactive) in [5]; 1.29 (inactive) in experiment [6]; -0.768 (inactive) in experiment [7]. For the same compound, the z-score in experiment [8] is -0.8 (inactive); in experiment [9], -0.776; in [12], -0.711; in experiment [13], -5.58 (inactive); in experiment [14] it was 0.35 (inactive); in [15], 0.343 (inactive). Also, the composite z-score in experiment [4] is -2.45 (inactive); in experiment [10] it was -0.0013; in experiment [11], 1.08 (inactive); in the experiment with XIP peptide (Xip251-270) it was 0.447.

Take `C[C@]1(C(=O)O)c2ccccc2C(=O)N(Cc2cc(F)cc(C(F)(F)F)c2)[C@H]1c1ccc(CO)cc1`: the z-score in experiment [1] was 0.646; in [2], -1.43 (inactive); in experiment [3], 0.449 (inactive); in experiment [5] it was 1.01 (inactive); in experiment [6] it was -1.33 (inactive); in experiment [7], 0.434 (inactive). Also, the z-score was -0.808 (inactive) in [8]; 1.4 in experiment [9]; 0.832 in experiment [12]; -1.83 (inactive) in experiment [13]; 0.117 (inactive) in [14]; 0.239 (inactive) in experiment [15]. Besides, the composite z-score in [4] is -0.215 (inactive); in experiment [10], -0.167; in [11] it was 0.342 (inactive); with XIP peptide (Xip251-270), 0.778.
